Reference: PubChem BioAssay AID588726 (The Scripps Research Institute Molecular Screening Center, 2011)
Out of some 360,000 compounds screened, about 8,200 (2.3%) were called active. The full list was thinned out, with actives kept by preference. Unmarked numbers belong to inactive results. Cut-off read from the data, not from the text of the source: active = inhibition above about 27%; inactive = the rest.

molecular target: Fructose-bisphosphate aldolase (Mycobacterium tuberculosis (strain ATCC 25618 / H37Rv)) (UniProt P9WQA3); assay: Mtb FBA enzyme inhibitors, primary screen, biochemical, fluorescence, strain H37Rv (AID 588726);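 note: 0% = vehicle and 100% = reference inhibitor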; conditions: purified M. tuberculosis FBA, fluorescence read-out, at 1 µM, active compounds read high
Sequence (P9WQA3 whole entry, looked up): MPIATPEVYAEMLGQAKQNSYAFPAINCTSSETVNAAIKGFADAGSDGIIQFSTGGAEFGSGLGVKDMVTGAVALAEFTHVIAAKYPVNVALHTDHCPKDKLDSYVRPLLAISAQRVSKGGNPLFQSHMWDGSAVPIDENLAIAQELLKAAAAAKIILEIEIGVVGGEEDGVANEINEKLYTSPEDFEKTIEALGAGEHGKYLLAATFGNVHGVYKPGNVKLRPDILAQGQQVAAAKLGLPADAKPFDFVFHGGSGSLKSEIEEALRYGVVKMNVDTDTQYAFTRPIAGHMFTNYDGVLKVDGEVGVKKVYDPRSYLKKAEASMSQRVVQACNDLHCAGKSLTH

| SMILES | inhibition |
| --- | --- |
| COc1ccc(/C=C/C(=O)NC(=S)NN2CCCCC2c2cccnc2)cc1 (stereo not drawn) | 1.24% |
| OCC(O)CN(c1ccccc1)c1ccccc1 (stereo not drawn) | 5.53% |
| C=CCn1c(=O)n(C)c2c(=O)n(C)c(=O)n(C)c21 | 1.89% |
| Oc1c(Cl)cc(Cl)c(Cl)c1Cc1c(O)c(Cl)cc(Cl)c1Cl | 0.15% |
| C/C(=N\NC(=O)c1ccc(CSc2nc(C)cc(C)n2)cc1)C1CCCCC1 | -4.8% |
| C/C(=N/NC(=O)CN1CCN(S(=O)(=O)c2ccc(Br)cc2)CC1)c1ccncc1 | -1.72% |
| Cc1ccc(NS(=O)(=O)c2c(C)[nH]c(C)c2C(=O)N2CCCCC2)c(C)c1 | 1.03% |
| O=c1[nH]cnc(O)c1C(c1ccc(F)cc1)c1c(O)nc[nH]c1=O | 1.39% |
| Cc1ccc(S(=O)(=O)c2c(N)n(C)c3nc4ccccc4nc23)cc1 | 195% (active) |
| CC1(C)CC2CC(C)(CN2c2ncnc3ccc(Br)cc23)C1 (stereo not drawn) | 6.02% |
| CN1C(=O)c2ccc(NC(=O)c3c(F)c(F)c(F)c(F)c3F)cc2C1=O | 37.5% (active) |
| CCCNC(=S)NC1CC2CCCC(C1)N2CC(C)C (stereo not drawn) | 0.49% |
| CC(C)(C)Nc1c(-c2cccs2)nc2ccccn12 | 76.1% (active) |
| COc1ccccc1CCNC(=O)C1CCN(C(=O)/C=C/c2ccccc2)CC1 | 81.2% (active) |
| Cc1ccsc1C(=O)N[C@@H](C)c1nnc2ccccn12 | 51.8% (active) |
| CCOC(=O)Cc1cc(=O)[nH]c(=O)[nH]1 | 1.01% |
| O=C(NC1CCCC1)C(c1ccco1)N(C(=O)c1ccco1)c1ccc(F)cc1 (stereo not drawn) | -0.27% |
| Cc1cc(C)c2c(NC(=O)C3CC3)nn(C)c2n1 | 46.1% (active) |
| Cc1ccc(NC(=O)CN(C)C(=O)c2ccc(Br)o2)cc1 | 0.61% |
| COc1ccc2c(c1)CCc1c(C(=O)N3CCCC3)noc1-2 | 0.6% |
| CCCCCC(=O)Nc1ccc(-c2cn3cccnc3n2)cc1 | 131% (active) |
| Cc1nonc1C1CCCN1C(=O)c1cc(COc2cccc(C(F)(F)F)c2)on1 (stereo not drawn) | -1.66% |

| SMILES | inhibition |
| --- | --- |
| COc1cc(/C=C/C(=O)O)cc(S(=O)(=O)Nc2ccccc2C(=O)NCCc2ccccc2)c1OC | 0.65% |
| Cc1ccc(C(CNC(=O)Nc2cccc(C)c2)N2CCN(C)CC2)cc1 (stereo not drawn) | 2.29% |
| CCC1Oc2ccccc2N(CC(=O)NCCCN2CCN(CC)CC2)C1=O (stereo not drawn) | -0.48% |
| CC(C)(C)OC(=O)Nc1ccc([C@@H](NC(=O)OC(C)(C)C)C(=O)OC(C)(C)C)cc1 | -1.85% |
| Cc1cc(C(=O)N2CCC(C(=O)O)CC2)c(C(F)(F)F)o1 | -0.52% |
| COCCCN1C(=O)C(=O)/C(=C(/O)c2ccc(S(=O)(=O)N3CCOCC3)cc2)C1c1ccc(F)cc1 (stereo not drawn) | 4.42% |
| Nc1nc2cc(Cl)ccc2n1N | 1.5% |
| COc1ccccc1NC(=O)N(O)C1(C#N)CCCCC1 | 1.6% |
| Cc1ccc2[nH]c3c(=O)n(Cc4ccccn4)cnc3c2c1 | 29.9% (active) |
| CS(=O)(=O)N(CC(O)Cn1c2ccccc2c2ccccc21)c1cccc2ccccc12 (stereo not drawn) | -2.35% |
| Cc1ccc(C(=O)NNC(=O)OC(C)(C)C)c(Cl)c1 | -0.17% |
| CCOC(=O)c1cccc(NC(=O)CN2C(=O)C3CC=CCC3C2=O)c1 (stereo not drawn) | -2.2% |
| COc1ccc2cc(CCl)c(Cl)nc2c1 | 0.58% |
| CCOC(=O)[C@@H]1[C@H]2COc3cc(OC)ccc3[C@H]2N2C(=O)N(c3ccc(F)cc3)C(=O)[C@]12C | 0.06% |
| CC(C)(C)CN1CCNC(=O)C1CC(=O)NC1Cc2ccccc2C1 (stereo not drawn) | 1.64% |
| COc1cccc(N2CCN(c3ccc4nnc(CCC(=O)N5CCN(C)CC5)n4n3)CC2)c1 | 1.71% |
| OC[C@@H]1CN(Cc2ccc3c(c2)OCO3)C[C@H](n2cnc3c(NCc4ccco4)ncnc32)O1 | 0.71% |
| O=S(=O)(c1cccc(C(F)(F)F)c1)N1c2ccccc2-n2cccc2C1c1cccnc1 (stereo not drawn) | -0.16% |
| Cc1ccc(S(=O)Cc2ccc(C(=O)N3CCN(C4CCCCC4)CC3)o2)cc1 (stereo not drawn) | 1.16% |
| CCC(O)C1CCN(Cc2cn(-c3ccc(OC)cc3)nc2-c2cccc(F)c2)CC1 (stereo not drawn) | 23.7% |
| CCC(C)(C)NC(=O)C(c1cccc(OC)c1OC)N(CC(C)C)C(=O)CCC(=O)Nc1cc(C)on1 (stereo not drawn) | -1.74% |
| CN1CCN(CCCNC(=O)c2ccc(/C=C3\Oc4ccccc4N(Cc4ccc(Cl)cc4)C3=O)cc2)CC1 | 80.8% (active) |

| SMILES | inhibition |
| --- | --- |
| Cc1ccc(C=O)c([B-](F)(F)F)c1 | 2.07% |
| CCOC(=O)C1CCN(Cc2c(C(=O)N3CCOCC3)nc3c(C)cccn23)CC1 | 8.49% |
| CCCc1c(C)nc2scc(-c3ccc(Cl)cc3)n2c1=O | 0.91% |
| Cc1ccc(SCC(=O)NNC(=O)c2ccc(S(C)(=O)=O)cc2)cc1 | 0.63% |
| COc1ccc(-c2csc3ncnc(Oc4ccc5c(C)cc(=O)oc5c4)c23)cc1 | 2.35% |
| O=C(c1ccc(Cl)s1)N(Cc1nnc(-c2ccccc2Cl)o1)C1CC1 | -1.65% |
| N#Cc1c(-c2ccccc2)c(-c2ccccc2)n[nH]c1=O | -6.25% |
| CCOc1ccccc1C(=O)NC1CC2CCCC(C1)N2Cc1ccccc1 (stereo not drawn) | -3.49% |
| CCOC(=O)N1CCC(NC(=O)CCc2cn(C)c3ccccc23)CC1 | 8.05% |
| Cc1ccccc1NC(=O)CCNS(=O)(=O)c1ccc2[nH]c(=O)oc2c1 | -4.94% |
| CCN1CCN(C(=O)c2ccc(CN(c3ccc(C)c(C)c3)S(C)(=O)=O)cc2)CC1 | -1.53% |
| Cc1ccnc(NS(=O)(=O)c2ccc(NC(=O)c3oc4ccc(F)cc4c3C)cc2)n1 | 1.55% |
| O=C(Cc1ccc(Br)cc1)NCCN1CCOCC1 | 1.41% |
| COCCN(C(=O)CC1CCCCC1)c1c(N)n(CC(C)C)c(=O)[nH]c1=O | 2.06% |
| COC(=O)c1cnn2c(C(F)(F)F)cc(-c3ccco3)nc12 | 14% |
| Cc1nc(-c2ccc(Cl)cc2)sc1C1(C)CC(c2ccc(Br)cc2)=NO1 (stereo not drawn) | -1.45% |
| CC(C)CN(C(=O)c1ccc2c(c1)OCO2)C1CCS(=O)(=O)C1 (stereo not drawn) | -0.95% |
| COc1ccccc1N(CC(=O)NC1CCCC1)C(=O)C1(C)CC(=O)N=C2C=CC(C)=CN21 (stereo not drawn) | 123% (active) |
| COc1cccc2[nH]c(C(=O)NCCc3ccccc3)cc12 | 33.2% (active) |
| COC(=O)C1=C(C)N(Cc2ccccc2)C(=NCCCOC(C)C)N[C@H]1c1ccccc1 | -0.81% |
| Cc1ccc(Cc2c(-c3ccc(C)cc3)nc3c4ccccc4ccn23)cc1 | 4.37% |
| CCOCCCNC(=O)C(NC(=O)CNC(=O)c1ccccc1)c1ccc(C)cc1 (stereo not drawn) | -3.14% |

| SMILES | inhibition |
| --- | --- |
| CCOC(=O)c1sc2nc(C)nc(Nc3ccc(OC)c(OC)c3)c2c1C | 0.66% |
| CCCC(C)n1[nH]c(=O)c2c(C)cc(C)nc21 (stereo not drawn) | 4.12% |
| COC(=O)CN1C(=O)[C@H]2[C@@H](/C=C/c3ccccc3)N3C(=O)CN(CC4CC4)C(=O)[C@@]3(Cc3ccccc3)[C@H]2C1=O | 5.08% |
| COc1ccc2c(c1)c1nc3n(c(=O)c1n2CC(=O)Nc1ccccc1)CCS3 | 8.41% |
| CC(=O)N1CCN(C(=O)c2cc(-c3ccc(C)o3)nc3ccccc23)CC1 | 131% (active) |
| CCOC(=O)N1CCC(NC(=O)Cn2cc3c(n2)CCCCC3)CC1 | 3.04% |
| COc1ccc2nc(N3CCN(C(=O)c4ccc([N+](=O)[O-])o4)CC3)sc2c1 | -2.42% |
| COc1ccc(CNC(=O)c2cc(=O)c3c(C)cc(C)cc3o2)cc1 | -0.13% |
| CCOC(=O)N1CCN(CC(=O)Nc2ccc(F)cc2)CC1 | -0.85% |
| CCCCNCc1ccc(SC)cc1 | -1.81% |
| O=C(CNC(=O)c1ccccc1)NCC(=O)OCc1ccc(Cl)cc1 | 0.34% |
| O=S(=O)(Nc1ccc2[nH]ncc2c1)c1ccccc1Cl | -2.11% |
| Cc1cc(C(C)(C)C)cc(S(=O)(=O)Nc2ccc(C(=O)O)cc2)c1C | -1.68% |
| CC(Sc1sc(=S)sc1SC(C)C(=O)O)C(=O)O (stereo not drawn) | -1.78% |
| CC(C)CCNc1nc(N2CCCC2)c2c(c1C#N)CCN(C)C2 | 4.23% |
| Cn1c(=O)c2cc(NC(=O)NCCc3cccs3)ccc2n1Cc1cccc(C(F)(F)F)c1 | 141% (active) |
| CC(=O)c1ccc(NC(=O)CSc2nc3ccccc3c(=O)n2CCCN2CCOCC2)cc1 | -0.35% |
| CC(=O)NN1C(=O)c2ccccc2NC1c1ccccc1 (stereo not drawn) | 37.3% (active) |
| COc1ccc(C(C(=O)NC2CCCCC2)N(C(=O)Cc2c[nH]c3ccccc23)c2ccccc2)cc1OC (stereo not drawn) | -0.54% |
| CCOC(=O)C1CCCN(C(=O)c2ccc(CS(=O)(=O)c3ccc(Br)cc3)o2)C1 (stereo not drawn) | 1.86% |
| O=C(NCc1ccccc1)C1CNCC(C(=O)NCc2ccccc2)C1 (stereo not drawn) | -0.79% |
| CC(NCCc1ccc(S(N)(=O)=O)cc1)C(=O)NCc1ccccc1 (stereo not drawn) | 0.46% |
